# A selection: hits, their analogues and other compounds. The true share with any hit is near 8%.
# KB-V1 MDR tox: kills drug-selected multidrug resistant KB-V1 cells. Potency, µM (series often up to 46.1 µM), usual class: cytotoxic. AID 1347076. 400,000 compounds, 3.4% hits. KB-V1 MDR cells viability, CellTiter-Glo, 72 h; further: on the % scale 0 is the no-effect control and ±100 the full control effect; nearly all actives have a fitted effect of over 60% in size
#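 Compound-treated KB-V1 multidrug-resistant cells, 72 h, 37 degrees C; viability by CellTiter-Glo. Fitted qHTS curves give the values.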
# KB-3-1 tox: kills parental KB-3-1 adenocarcinoma cells; KB-3-1 viability, CellTiter-Glo ATP luminescence, 72 h; Potency, µM (series often up to 46.1 µM), most hits filed as cytotoxic; 400,000 compounds, 1.4% hits; further: on the % scale 0 is the no-effect control and ±100 the full control effect; nearly all actives have a fitted effect of over 60% in size
#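 Screening of KB-3-1 cells (DMEM, 10% FBS, phenol-red free) ran from lowest to highest compound concentration; after 72 h at 37 °C viability was read luminescently and curves fitted.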
# MCF10A rereplic: induces DNA re-replication in MCF 10a normal breast cells; MCF 10A DNA re-replication, Hoechst nuclear intensity, 48 h; 350,000 compounds, 2.9% hits; Potency, µM (doses to about 46.1 µM), for the others: at the highest dose activity, positive = re-replication, hits mostly activators; AID 624296; further: % of control where 0% means no effect; nearly all actives have a fitted effect of over 50% in size
# HT1080 IDH1KD tx: HT-1080 IDH1 knockdown cell toxicity (counter line); 360,000 compounds, 2% hits; Potency, µM (series often up to 46.1 µM), without a hit: top-dose activity, negative = toxicity, hits mostly cytotoxic; HT-1080 IDH1 knockdown viability, ATP luminescence, 48 h;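 further: 0% = DMSO wells and -100% = cell-free medium wells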
#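 Knockdown cells (IDH1KD HT-1080) received compounds 2 h after plating at 750 cells/well and were kept 48 h at 37 °C in 5% FBS RPMI. A CellTiter-Glo luminescence read gave % activity for curve fitting.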
# HT1080NT lethal: kills 2HG-producing HT-1080-NT fibrosarcoma cells; Potency, µM (doses to about 46.1 µM), inactives show at the top dose activity, negative = less viability, most hits filed as cytotoxic; AID 686970; HT-1080-NT fibrosarcoma viability, CellTiter-Glo ATP luminescence, 48 h; 360,000 compounds, 1.6% hits;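 further: NT is the 2HG producing partner of a matched IDH1 knockdown line; 0% = DMSO-treated cells and -100% = media-only wells without cells; nearly all actives have a fitted effect of over 55% in size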
#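 750 cells/well, RPMI + 5% FBS; 2 h settle, compound pin-transfer, 48 h at 37 degrees C. CellTiter-Glo 10 min RT, luminescence. Normalized to DMSO and media-only wells.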
# SW480 rerep: inducers of DNA re-replication in SW480 colon cancer cells; SW480 DNA re-replication, Hoechst DNA content imaging, 48 h; Potency, µM (series often up to 46.1 µM), inactives show at the highest dose re-replication activation, usual class: activators; 340,000 compounds, 1.8% hits; AID 624297; further: % of control where 0% means no effect; nearly all actives have a fitted effect of over 55% in size
#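 Per well, 250 cells were exposed to pinned compound for 48 hr. Nuclear DNA was visualised with Hoechst (40 min, 37 C) and total object intensity recorded by fluorescence scanning.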
# The depositor's hits bear a star; i = inactive; u = inconclusive; x = not tested or not shown; ! = a repeat was not active. The call rests on the fitted dose curve; in most records, active means well fitted curve in the direction sought with a large enough effect; inconclusive means small, poorly fitted or top-dose-only effect, or another doubt; inactive means no such curve, though single readings can be large; an effect the other way counts as inactive or inconclusive. Potency means the concentration at half of the fitted maximal effect.
SMILES,KB-V1 MDR tox,KB-3-1 tox,MCF10A rereplic,HT1080 IDH1KD tx,HT1080NT lethal,SW480 rerep
CCCN(CCC)CCNC(=O)c1cc2c(-c3ccccc3F)nn(C)c2s1,u,i,94%,u,-24%,u
C=CC(C)(C)c1c(O)c(CC=C(C)C)c(O)c2c(=O)c3ccc(O)c(O)c3oc12,u,u,23µM*,15µM*,u,u
Cc1cc(C2CCCCC2)n(O)c(=O)c1,u,i,u,18µM*,8.2µM*,u
COc1ccc2[nH]cc(C(=O)CNc3nccs3)c2c1,i,i,x,x,x,x
Cn1c(=O)c2c(-c3ccccc3)n(-c3cccc(C#N)c3)cc2n(C)c1=O,i,i,x,x,x,x
COc1ccc2c(c1)c(=O)c(C(=O)c1ccccc1)cn2Cc1ccccc1,i,i,u,-1%,-2%,16µM*
Nc1nonc1-n1nnc(C(=O)N/N=C/c2ccccc2F)c1CN1CCc2ccccc21,i,i,4%,-4%,6%,9%
Cc1cccc(-c2nc(CN3CCCC(C(=O)NCCc4ccc(Cl)cc4)C3)c(C)o2)c1 (stereo not given),i,u,x,x,x,x
CN[C@H](C)CCC=C(C)C,i,i,24µM*,x,x,3%
COC(=O)c1ccccc1NC(=O)C1CCN(c2ncnc3c2nc2n3CCCCC2)CC1,i,i,0%,-4%,7%,-2%
Cn1c(CNC(=O)c2ccccc2)nnc1SCC(=O)Nc1nccs1,i,i,u,8%,7%,u
C=CCn1c(SCC(=O)Nc2ccccc2OC)nnc1-c1ccccn1,u,u,u,u,u,18µM*
Nc1ccn(CC(=O)NCc2ccc3[nH]ccc3c2)c(=O)n1,i,i,-3%,3%,1%,-2%
O=C(NC(C(=O)N/N=C/c1ccccc1)c1n[nH]c(=O)c2ccccc12)c1ccccc1 (stereo not given),i,i,-33%,-13%,-20%,2%
O=C(NCCc1c[nH]c2ccccc12)C(=O)NCC1OCCCN1S(=O)(=O)c1ccc(F)cc1 (stereo not given),u,i,15%,-8%,-13%,u
CN1CCN(c2nc(-c3ccccc3)cc(C(F)(F)F)n2)CC1,i,i,17%,-7%,-13%,-13%
COc1ccc(/C=C\C(=O)O[C@@H]2C(O)C(O[C@@H]3OC(C)[C@H](O[C@@H]4OCC(O[C@H]5O[C@H](CO)[C@@H](O)C(O)C5O)C(O)C4O)C(O)C3O)[C@H](OC(=O)[C@]34CCC(C)(C)C[C@@H]3C3=CCC5[C@@]6(C)CC(O)C(O[C@@H]7OC(CO)C(O)[C@H](O)[C@H]7O)[C@@](C)(C(=O)O)C6CC[C@@]5(C)[C@]3(CO)CC4)O[C@H]2C)cc1 (stereo not given in full),i,i,27%,21µM*,u,1%
Cc1ccc(C(=O)Nc2ccccc2C(=O)NCc2ccccc2)cc1,4.6µM*,i,6%,3%,0%,11%
CC(/C=N/NC(=O)c1cc(-c2ccccc2)nc2ccccc12)=C\c1ccco1,7.3µM*,4.1µM*,u,u,u,8.2µM*
CC(C)(C)NC(=O)C(c1ccco1)N(Cc1ccc(F)cc1)C(=O)c1snc(C(N)=O)c1N (stereo not given),18µM*,i,2%,2%,-4%,0%
CCCCCCCCCCCCCCCC[N+](C)(C)CCN(Cc1ccc(OC)cc1)c1ncccn1,i,u,u,18µM*,16µM*,0%
ClC(Cl)(Cl)c1nc2ccccc2n2nncc12,i,u,u,7.3µM*,6.5µM*,13µM*
CC(=O)Nc1ccc2c(c1)CCc1ccccc1-2,i,i,6%,-3%,-5%,-4%
Cc1nc(/C(=N/O)C(N)=O)cs1,i,i,5%,2%,-2%,-10%
O=c1c2ccccc2oc2cc(OCc3cccc(F)c3)cc(O)c12,i,i,-4%,16%,5%,-10%
SMILES,KB-V1 MDR tox,KB-3-1 tox,MCF10A rereplic,HT1080 IDH1KD tx,HT1080NT lethal,SW480 rerep
CC1(C(=O)NCc2cccs2)Cc2c(-c3cccc(C(F)(F)F)c3)ccnc2O1 (stereo not given),21µM*,u,x,4.6µM*,5.8µM*,x
Cc1ccc(N2C(=O)c3cccc4c([N+](=O)[O-])ccc(c34)C2=O)c2cccnc12,u,0.065µM*,2.6µM*,u,u,2.1µM*
CC(C)(C)OC(=O)CNC(=O)c1[nH]cnc1C(=O)Nc1ccc(CNC(=O)OC(C)(C)C)cc1,u,u,u,21µM*,u,-8%
O=C(Cn1cnc2c(oc3nc4c(cc32)CCCC4)c1=O)Nc1ccccc1,i,i,u,13%,-2%,u
Cn1cc(/C=N/NC(=O)c2ccccc2O)c2ccccc21,i,i,-1%,6%,2%,-3%
Cc1cccc(CN2CCC(C(=O)Nc3cccc(-c4cccc(F)c4)c3)CC2)n1,i,i,u,u,u,u
COc1ccc(C)cc1N(C)C(=O)c1c2c(nc3ccccc13)C(=O)N(C1CCCCC1)C2,i,i,x,x,x,x
C=C(C)CSc1cc(C)nc2c(-c3ccccc3)c(C)nn12,6.5µM*,u,16%,-26%,u,0%
CCCCCc1ccc(OCCC[n+]2ccccc2)c(CCCCC)c1,i,12µM*,u,5.2µM*,3.7µM*,2%
COc1ccc(-c2nnc(SCC(=O)Nc3ccc(F)cc3)s2)cc1,i,i,x,x,x,x
COc1cc(S(=O)(=O)Nc2cccc(C)c2)ccc1NC(=O)c1cccnc1,21µM*,u,u,-8%,-2%,-59%
COC(=O)c1ccc(Oc2cc(C)nc(-n3nc(C)cc3C)n2)cc1,1.8µM*,1.3µM*,2.1µM*,1.1µM*,1.3µM*,0.82µM*
COc1cccc(NC(=O)CCNS(=O)(=O)c2ccc3c(c2)CCCC(=O)N3)c1,u,i,x,x,x,x
CC(C)(C)c1ccc(OCC(=O)Nc2ccc(-c3nc4cccnc4o3)cc2)cc1,i,i,16µM*,-2%,-4%,14%
Cc1ccc(/C=C/C(=O)N2CCC(Cc3ccccc3)CC2)cc1,21µM*,i,u,-4%,-6%,-2%
CCOc1ncccc1C(=O)NCc1ccccc1Cl,i,i,0.92µM*,2%,0%,u
CCOc1cc(Br)c(CN2C(=O)NC3(CCCCCC3)C2=O)cc1OCC,u,i,u,u,-12%,0%
Cc1nc2ccccc2c(=O)n1CCc1ccccc1,i,i,14%,11%,11%,-4%

# Screening data as filed in PubChem BioAssay.
